The nature of experiment [1]: BET inhibitor-based combinations targeting novel dependencies in MECOM-rearranged (r) AML: SET-2 cell line (AID 2202231). Further: nearly all actives have a fitted effect of over 35% in size.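 On viability: plate controls were DMSO treated cells for no effect and wells without cells for full effect.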 The conditions noted are these: SET-2 AML cells viability, CellTiter-Glo luminescence, 48 h; viability: active compounds read low, concentration not given here. The procedure, abridged:
(§1)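 Here, 11-point titrations of each agent were applied to 500 seeded cells and incubated 48 hr; CellTiter-Glo signal, scaled against DMSO and empty wells, was integrated as AUC, then Z-scored within the individual line.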
In general terms: In ATP-based viability assays light output follows the ATP content of the culture.

Experiment [2] can be described thus: BET inhibitor-based combinations targeting novel dependencies in MECOM-rearranged (r) AML: OCI-AML3 cell line (AID 2202232). Further: nearly all actives have a fitted effect of over 35% in size.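 On viability (% of control): series mostly up to about 46 µM; plate controls were DMSO vehicle wells for no effect and wells without cells for full effect.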 The conditions noted are these: Potency: OCI-AML3 viability. The procedure, abridged: as §1
Experiment [3] can be described thus: BET inhibitor-based combinations targeting novel dependencies in MECOM-rearranged (r) AML: MV-4-11 cell line (AID 2202233). Further: nearly all actives have a fitted effect of over 45% in size.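 On viability, % of control: plate controls were DMSO for no effect and blank wells for full effect.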 An outline of the steps:
(§2)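 Normalized to DMSO and empty-well controls, the luminescence data from CellTiter-Glo after 48 hr drug exposure were fitted across 11 concentrations. Reported metrics are area under the dose-response curve and its Z-transformed form.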

The nature of experiment [4]: BET inhibitor-based combinations targeting novel dependencies in MECOM-rearranged (r) AML: HNT-34 cell line (AID 2202234). Further: nearly all actives have a fitted effect of over 35% in size.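 On viability (% of control): plate controls were vehicle wells for no effect and cell-free wells for full effect.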 The procedure, abridged: as §2
The nature of experiment [5]: BET inhibitor-based combinations targeting novel dependencies in MECOM-rearranged (r) AML: UCSD-AML1 cell line (AID 2202235). Further: nearly all actives have a fitted effect of over 40% in size.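 On viability (% of control): series mostly up to about 46 µM; plate controls were DMSO vehicle wells for no effect and blank wells for full effect.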 An outline of the steps:
as §2

A short description of experiment [6]: BET inhibitor-based combinations targeting novel dependencies in MECOM-rearranged (r) AML: AML-191 cell line (AID 2202236; further: nearly all actives have a fitted effect of over 35% in size;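 on viability (% of control): plate controls were vehicle wells for no effect and wells without cells for full effect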). The procedure, abridged: as §1
The nature of experiment [7]: BET inhibitor-based combinations targeting novel dependencies in MECOM-rearranged (r) AML: AML-194 cell line (AID 2202237; further: nearly all actives have a fitted effect of over 40% in size;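 on viability (% of control): plate controls were vehicle wells for no effect and wells without cells for full effect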). The procedure, abridged: as §1

These results are taken from PubChem BioAssay (NCATS).

Molecules are shown by their SMILES. Inconclusive results are not listed. Unmarked numbers belong to inactive results. Calls of active or inactive are those of the source. The call rests on the fitted dose curve; in most records, active means well fitted curve in the direction sought with a large enough effect; inconclusive means small, poorly fitted or top-dose-only effect, or another doubt; inactive means no such curve, though single readings can be large; an effect the other way counts as inactive or inconclusive.
Potency means the concentration at half of the fitted maximal effect.

Turning to `Cc1c(CN2CCC(Nc3ncnc4sc(CC(F)(F)F)cc34)CC2)ccc2c1cc(C#N)n2Cc1cn[nH]c1`, the Potency in experiment [1] is 3320 nM (active); in experiment [2], 13200 nM (active); in experiment [3], 3320 nM (active); in experiment [4], 16600 nM (active); in experiment [5], 16600 nM (active); in experiment [6], 18600 nM (active). Besides, the Potency in experiment [7] is 20900 nM (active).

For `Nc1nc(=S)c2[nH]cnc2[nH]1`, the Potency was 742 nM (active) in experiment [1]; 417 nM (active) in experiment [2]; 296 nM (active) in experiment [3]; 3320 nM (active) in experiment [4]; 2950 nM (active) in experiment [5]; 833 nM (active) in experiment [6]. In addition, the Potency in experiment [7] was 3720 nM (active).

Consider `COc1cc(/C=C/C(=O)CC(=O)/C=C/c2ccc(O)c(OC)c2)ccc1O`, for which the Potency in experiment [1] is 20900 nM (active); in experiment [2] it was 8330 nM (active); in experiment [3] it was 3320 nM (active); in experiment [4], 14800 nM (active); in experiment [5], 13200 nM (active); in experiment [6], 16600 nM (active).

As for `COc1cc(Nc2cnc(C#N)c(O[C@H](C)CN(C)C)n2)ncc1-c1cnn(C)c1`, the Potency in experiment [1] is 3720 nM (active); in experiment [2], 1320 nM (active); in experiment [3], 742 nM (active); in experiment [4], 2950 nM (active); in experiment [5] it was 1860 nM (active); in experiment [6] it was 1860 nM (active). Besides, the Potency in experiment [7] was 1480 nM (active).

With `CC(=O)N1c2ccc(-c3ccc(C(=O)O)cc3)cc2[C@H](Nc2ccc(Cl)cc2)C[C@@H]1C`, the Potency in experiment [1] was 372 nM (active); in experiment [2], 66.1 nM (active); in experiment [3] it was 93.4 nM (active); in experiment [4], 468 nM (active); in experiment [5], 1320 nM (active); in experiment [6], 468 nM (active).

Take `CC(=O)NCC(=O)N1[C@@H]2CC[C@H]1c1ccc(Nc3ncc(C(F)(F)F)c(NC4CCC4)n3)cc12`: the Potency in experiment [1] was 4170 nM (active); in experiment [2] it was 14800 nM (active); in experiment [3], 41.7 nM (active); in experiment [4], 662 nM (active); in experiment [5] it was 934 nM (active); in experiment [6], 833 nM (active). The Potency in experiment [7] was 662 nM (active).

As for `COc1ccc(-c2nc(N3CCOCC3)c3sc(CN(C)c4ncc(C(=O)NO)cn4)cc3n2)cn1`, the Potency in experiment [1] was 29.5 nM (active); in experiment [2], 33.2 nM (active); in experiment [3], 23.5 nM (active); in experiment [4], 41.7 nM (active); in experiment [5] it was 29.5 nM (active); in experiment [6] it was 46.8 nM (active).

As for `CCOc1ccc(-n2c([C@@H](C)N(Cc3cccnc3)C(=O)Cc3ccc(F)c(C(F)(F)F)c3)nc3ncccc3c2=O)cc1`, the viability in experiment [1] is 112%. Also, the Potency result in experiment [2], in experiment [4], in experiment [5] and in experiment [6] was “inactive” in each case. For the same molecule, the Potency in experiment [3] is 18600 nM (active).

`C/C=C1\NC(=O)[C@H]2CSSCC/C=C\[C@H](CC(=O)N[C@H](C(C)C)C(=O)N2)OC(=O)[C@H](C(C)C)NC1=O`: the Potency in experiment [1] is 29.5 nM (active); in experiment [2], 10.5 nM (active); in experiment [3], 11.8 nM (active); in experiment [4], 8.3 nM (active); in experiment [5] it was 10.5 nM (active); in experiment [6], 14.8 nM (active). Further, the Potency in experiment [7] was 23.5 nM (active).

Turning to `CCCCCN(C)CCC(O)(P(=O)(O)O)P(=O)(O)O`, in experiment [1], the viability is 124%. Moreover, the viability (% of control) in experiment [2] is 118% [at 5.12 µM]; in experiment [4], 109% [at 5.12 µM]; in experiment [5], 109% [at 5.12 µM]; in experiment [6], 111% [at 5.12 µM]; in experiment [7], 115% [at 5.12 µM]. The viability, % of control in experiment [3] is 131% [at 5.12 µM].

On to `CC(=NNC(=O)c1cccc(S(=O)(=O)N2CCOCC2)c1)c1cc(Cl)ccc1O`, for which the Potency in experiment [1] was 6610 nM (active); in experiment [2], 5250 nM (active); in experiment [3], 7420 nM (active); in experiment [4] it was 2630 nM (active); in experiment [5], 5250 nM (active); in experiment [6], 2090 nM (active). For the same molecule, the Potency in experiment [7] is 4680 nM (active).

Take `CC1(C)O[C@@H]2C[C@H]3[C@@H]4CCC5=CC(=O)C=C[C@]5(C)[C@H]4[C@@H](O)C[C@]3(C)[C@]2(C(=O)CO)O1`: the viability in experiment [1] is 114%. Besides, the Potency entry in experiment [2], in experiment [3], in experiment [4], in experiment [5] and in experiment [6] was “inactive” in each case. Also, the Potency in experiment [7] is 332 nM (active).

For the molecule `CC[C@@]1(O)C[C@H](O[C@H]2C[C@H](N(C)C)[C@H](O[C@H]3C[C@H](O)[C@H](O[C@H]4CCC(=O)[C@H](C)O4)[C@H](C)O3)[C@H](C)O2)c2c(cc3c(c2O)C(=O)c2c(O)cccc2C3=O)[C@@H]1C(=O)OC`, the Potency in experiment [1] is 3720 nM (active); in experiment [2], 3320 nM (active); in experiment [3], 742 nM (active); in experiment [4], 3320 nM (active); in experiment [5], 2350 nM (active); in experiment [6], 2950 nM (active). Also, the Potency in experiment [7] is 3720 nM (active).

As for `CC(=O)Nc1ccc(O)cc1`, the viability in experiment [1] is 94.1%. The Potency entry in experiment [2], in experiment [3], in experiment [4], in experiment [5], in experiment [6] and in experiment [7] was “inactive” throughout.

For the molecule `C=C1C(=O)O[C@H]2C[C@H](C)C(/C=C/C(C)=O)=CC[C@H]12`, the Potency in experiment [1] is 4680 nM (active); in experiment [2], 1180 nM (active); in experiment [3] it was 1860 nM (active); in experiment [4] it was 3320 nM (active); in experiment [5], 2090 nM (active); in experiment [6], 2350 nM (active).

Consider `COc1cc([C@@H]2c3cc4c(cc3[C@@H](O[C@@H]3O[C@@H]5CO[C@@H](c6cccs6)O[C@H]5[C@H](O)[C@H]3O)[C@H]3COC(=O)[C@H]23)OCO4)cc(OC)c1O`, for which the Potency in experiment [1] was 1180 nM (active); in experiment [2], 263 nM (active); in experiment [3] it was 46.8 nM (active); in experiment [4] it was 235 nM (active); in experiment [5], 132 nM (active); in experiment [6], 332 nM (active).

Regarding `COc1ccc([C@@H]2CC(=O)c3c(O)cc(O[C@@H]4O[C@H](CO[C@@H]5O[C@@H](C)[C@H](O)[C@@H](O)[C@H]5O)[C@@H](O)[C@H](O)[C@H]4O)cc3O2)cc1O`, the viability in experiment [1] was 119%. The Potency entry in experiment [2], in experiment [3], in experiment [4], in experiment [5], in experiment [6] and in experiment [7] was “inactive” throughout.

By viability is commonly meant a read-out of living cells in per cent, often relative to untreated cells.
